The whole screen tested about 2,000 compounds, of which about 110 (5.5%) showed an effect of 50% or more. Only a selection was taken, and strong results are over-represented in it overall.

The target in the assay is Genome polyprotein (dengue virus type 2) (UniProt P29990).
Where [1] appears, read: Thailand/16681/1984, Concentration 25.0 uM, Number of replicates 1.0.

Turning to `Cc1cc(CO)c2cccc(Nc3cc(C)on3)c2n1`, the inhibition stood at 1.66% (Thailand/16681/1984, Concentration 49.95 uM, Number of replicates 2.0, Standard deviation 1.3194982141200182 %) and 2.71% (Thailand/16681/1984, Concentration 99.9 uM, Number of replicates 2.0, Standard deviation 1.2714193652686099 %).

For `Cc1cc(CO)c2cccc(Cc3ccccc3NC(=O)[C@@H](N)CC(N)=O)c2n1`, the inhibition by setting is: (Thailand/16681/1984, Concentration 49.95 uM, Number of replicates 2.0, Standard deviation 0.9388389208439332 %) 28.9%; (Thailand/16681/1984, Concentration 99.9 uM, Number of replicates 2.0, Standard deviation 1.1783962129832455 %) 59.7%.

As for `Cc1cc(Cl)c2cccc(NC(=O)CCN)c2n1`, the inhibition was 99.2% (Thailand/16681/1984, Concentration 49.95 uM, Number of replicates 2.0, Standard deviation 0.0008200090846279543 %) and 98.9% (Thailand/16681/1984, Concentration 99.9 uM, Number of replicates 2.0, Standard deviation 0.04112992935002318 %).

Consider `Cc1cc(CO)c2cccc(Nc3cc(O)[nH]n3)c2n1`, for which the inhibition worked out at 32.3% (Thailand/16681/1984, Concentration 49.95 uM, Number of replicates 2.0, Standard deviation 1.1262325758678584 %) and 51.5% (Thailand/16681/1984, Concentration 99.9 uM, Number of replicates 2.0, Standard deviation 0.556697154318326 %).

As for `Cc1cc(CO)c2cccc(NC(=O)Cc3cccc(CN)c3)c2n1`, the inhibition (Thailand/16681/1984, Concentration 49.95 uM, Number of replicates 2.0, Standard deviation 1.2018993187616485 %) amounted to 15.4% and the inhibition (Thailand/16681/1984, Concentration 99.9 uM, Number of replicates 2.0, Standard deviation 0.39117400474888586 %) was found to be 23.6%.

As to `Cc1cc(CO)c2cccc(Cc3ccccc3NC(=O)[C@H](N)CCO)c2n1`, the inhibition (Thailand/16681/1984, Concentration 49.95 uM, Number of replicates 2.0, Standard deviation 1.1804730410904682 %) is -2.49% and the inhibition (Thailand/16681/1984, Concentration 99.9 uM, Number of replicates 2.0, Standard deviation 1.1029287785847963 %) is -0.758%.

Take `Cc1cc(Cl)c2cccc(NC(=O)[C@@H]3CCCC[C@H]3N)c2n1`: the inhibition (Thailand/16681/1984, Concentration 99.9 uM, Number of replicates 2.0, Standard deviation 1.2808103574664134 %) is -9.95%.

`Cc1nc(Cl)c(NC(=O)C2CCN(c3ccc(C=O)cc3)CC2)c(Cl)n1`: the inhibition under setting [1] stood at 12.8%.

For the compound `CC(C)(CO)NC(=O)c1cc(Cl)cc(NC(=O)Cn2cnccc2=O)c1`, the inhibition was -3.9% (Thailand/16681/1984, Concentration 49.5 uM, Number of replicates 2.0, Standard deviation 0.3718016272993385 %); -5.97% (Thailand/16681/1984, Concentration 99.01 uM, Number of replicates 2.0, Standard deviation 1.0416819516575477 %); -5.4% (Thailand/16681/1984, Concentration 198.0 uM, Number of replicates 2.0, Standard deviation 1.29652000519297 %).

Turning to `O=Cc1ccc(N2CCC(C(=O)N3CCN(C(=O)C(F)(F)F)CC3)CC2)cc1`, under setting [1], the inhibition was determined as 8.59%.

As to `Cc1n[nH]c(CC(=O)N2CCC[C@H](n3cnc(C(N)=O)n3)C2)n1`, the inhibition runs as follows: (Thailand/16681/1984, Concentration 49.5 uM, Number of replicates 2.0, Standard deviation 0.8615620840433298 %) -1.22%; (Thailand/16681/1984, Concentration 99.01 uM, Number of replicates 2.0, Standard deviation 0.2938998370290156 %) -1.99%; (Thailand/16681/1984, Concentration 198.0 uM, Number of replicates 2.0, Standard deviation 1.103757347430939 %) -0.94%.

In the case of `Cn1cc(NC(=O)c2ccccc2C(F)(F)F)c(-c2cnn(C)n2)n1`, the inhibition is -2.97% (Thailand/16681/1984, Concentration 49.5 uM, Number of replicates 2.0, Standard deviation 0.32036291597833877 %); -3.46% (Thailand/16681/1984, Concentration 99.01 uM, Number of replicates 2.0, Standard deviation 1.175972600606475 %); -3.2% (Thailand/16681/1984, Concentration 198.0 uM, Number of replicates 2.0, Standard deviation 1.0582279614459547 %).

Take `O=Cc1ccc(N2CCC(C(=O)Nc3ccc4scnc4c3)CC2)cc1`: the inhibition under setting [1] was 13%.

`O[C@]1(C(F)(F)F)CC[C@H](CNCc2nnc3ccccn23)CC1`: the inhibition is 4.51% (Thailand/16681/1984, Concentration 49.5 uM, Number of replicates 2.0, Standard deviation 2.244095461971029 %); 4.61% (Thailand/16681/1984, Concentration 99.01 uM, Number of replicates 2.0, Standard deviation 1.4092400656614155 %); 1.75% (Thailand/16681/1984, Concentration 198.0 uM, Number of replicates 2.0, Standard deviation 2.783814769891106 %).

Regarding `CCc1nc([C@@H](C)NC(=O)c2ccc(O)c(NC(=O)c3ccncc3F)c2C)n[nH]1`, the inhibition by setting is: (Thailand/16681/1984, Concentration 49.5 uM, Number of replicates 2.0, Standard deviation 0.640305880758115 %) -3.94%; (Thailand/16681/1984, Concentration 99.01 uM, Number of replicates 2.0, Standard deviation 0.7647439452243474 %) -3.61%; (Thailand/16681/1984, Concentration 198.0 uM, Number of replicates 2.0, Standard deviation 1.5490355987880475 %) -3.27%.

On to `Cc1cn2nnc(C(=O)N[C@H]3CCCCn4c3n[nH]c4=O)c2c(=O)[nH]1`, for which the inhibition runs as follows: (Thailand/16681/1984, Concentration 49.5 uM, Number of replicates 2.0, Standard deviation 0.2359641679366373 %) -0.501%; (Thailand/16681/1984, Concentration 99.01 uM, Number of replicates 2.0, Standard deviation 0.10523355791430405 %) -0.563%; (Thailand/16681/1984, Concentration 198.0 uM, Number of replicates 2.0, Standard deviation 0.06258385535382655 %) -1.4%.

As to `O=Cc1ccc(N2CCC(C(=O)Nc3nnc(C(F)(F)F)s3)CC2)cc1`, under setting [1], the inhibition came to 12.7%.

For `O=Cc1ccc(N2CCC(C(=O)N3CCNC(=O)C34CCCCC4)CC2)cc1`, the inhibition under setting [1] is 13.7%.

As to `CCCCN(Cc1ccc(F)cc1)C(=O)C1CCN(c2ccc(C=O)cc2)CC1`, the inhibition under setting [1] was 16.4%.

Regarding `COc1cc(C(=O)Nc2cnc3ccccc3c2)nc(N2CCNCC2)n1`, the inhibition is 4.46% (Thailand/16681/1984, Concentration 49.5 uM, Number of replicates 2.0, Standard deviation 9.540542197549359 %); 6.31% (Thailand/16681/1984, Concentration 99.01 uM, Number of replicates 2.0, Standard deviation 4.349736840709832 %); 7.41% (Thailand/16681/1984, Concentration 198.0 uM, Number of replicates 2.0, Standard deviation 5.514135579540427 %).

Take `O=Cc1ccc(N2CCC(C(=O)N3CCCN(c4ccc(C(F)(F)F)cn4)CC3)CC2)cc1`: the inhibition under setting [1] is 9.22%.

For `Cc1cc(CO)c2cccc(Cc3cccc(NC(=O)c4cc(C(=O)O)[nH]n4)c3)c2n1`, the inhibition reads like this: (Thailand/16681/1984, Concentration 49.95 uM, Number of replicates 2.0, Standard deviation 0.024232414845035546 %) 4.13%; (Thailand/16681/1984, Concentration 99.9 uM, Number of replicates 2.0, Standard deviation 0.7422093740247248 %) 7.91%.

Take `COCc1cc(-c2ccccc2C(=O)Nc2cnn(C)c2)ccn1`: the inhibition runs as follows: (Thailand/16681/1984, Concentration 49.5 uM, Number of replicates 2.0, Standard deviation 1.4111132401966338 %) -5.45%; (Thailand/16681/1984, Concentration 99.01 uM, Number of replicates 2.0, Standard deviation 1.6255328031848963 %) -5.34%; (Thailand/16681/1984, Concentration 198.0 uM, Number of replicates 2.0, Standard deviation 0.730186058256325 %) -4.12%.

For `O=Cc1ccc(N2CCC(C(=O)NCC(=O)Nc3ccc(F)c(F)c3)CC2)cc1`, under setting [1], the inhibition came to 14.1%.

In general, inhibition refers to the relative decrease from the control value, in per cent.

(Values after ChEMBL document CHEMBL5606460, “ASAP - DENV-2 NS2B-NS3 protease fluorescence single point” (2024).)
